This passage reports growth results from PubChem BioAssay (NCI).

Compounds without any hit were thinned out: in the full panel of roughly 83,000, 20% have a hit.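 Each cell line was grown in a 96-well plate and treated with one concentration of compound for 48 hours. Values below 10 were considered active.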 A number with no mark means an inactive call. Active and inactive are the calls of the source.

Test in all cases: NCI-60 one-dose screen, 48 h (100 = growth as untreated, 0 = no growth, -100 = all killed)
What all share (conditions): 10 µM unless noted

Assay [1] relates to SK-MEL-2 melanoma.
Assay [2] deals with EKVX NSCLC.
Assay [3] concerns SN12C renal.
For assay [4], the system named is UO-31 renal.
Assay [5] concerns TK-10 renal.
Assay [6] has as its system ACHN renal.
Assay [7] concerns CAKI-1 renal.
In assay [8] the test system is A498 renal.
Assay [9] has as its system CCRF-CEM leukemia.
Assay [10] has as its system MOLT-4 leukemia.

Turning to `CCOC(=O)n1cc(-c2nonc2-c2cn(C)c3ccccc23)c2ccccc21`, the growth in [1] is 37.3%; in assay [2] it was 55.7%; in assay [3], 45.1%; in [4] it was 42.9%; in assay [5] it was 63.2%; in [6] it was 43.2%. In addition, the growth in assay [7] is 29.4%; in assay [8], 15.2%; in [9] it was 21.6%; in [10] it was 23.2%.
Take `CCc1ccc(CCC(=O)Nc2ncc(Cc3ccc(Cl)cc3)s2)o1`: the growth in assay [1] was 44.1%; in assay [2], 37.2%; in [3] it was 44.8%; in assay [4], 43%; in [5], 60%; in assay [6] it was 48.3%. Further, the growth in assay [7] is 31.9%; in assay [8], 0.963% (active); in [9], 22.4%; in assay [10], 36.5%.
Regarding `COC(=O)C1=C(C(=O)Nc2cccnc2)C2OC1(C(Cc1ccccc1)Oc1ccccc1)C1OC21` (stereo not given), the growth was 93.5% in [1]; 101% in assay [2]; 48.5% in [3]; -99.3% (active) in assay [4]; -8.69% (active) in assay [5]; -99.2% (active) in assay [6]. The growth in assay [7] was 57.4%; in assay [8], 121%; in assay [9], -23% (active); in assay [10], -31.5% (active).
Consider `O=C1N[C@@H]2[C@@H](O)[C@@H](O)[C@H](O)C[C@H]2c2cc3c(c(O)c21)OCCO3`, for which the growth in assay [1] was -48.7% (active); in assay [2], -14.3% (active); in assay [3], -9.95% (active); in [4], -19.7% (active); in assay [5], -11.9% (active); in assay [6], -14.5% (active). The growth is 4.9% (active) in assay [7], -29.7% (active) in assay [8], -6.07% (active) in assay [9] and -0.799% (active) in assay [10].
For `Cc1[nH]c(/C=C/C(=O)c2ccc(C(F)(F)F)c(F)c2)c(C)c1C(=O)NCC(C)C`, the growth in assay [1] is 110%; in assay [2], 96.1%; in assay [3], 97.9%; in [4], 92%; in [5], 109%; in assay [6], 101%. The growth in assay [7] is 94.8%; in [8] it was 69%; in assay [9] it was 101%; in [10] it was 101%.
Regarding `COc1cc(C(=O)c2c(-c3ccccc3)oc3c(OC)cccc23)cc(OC)c1O`, the growth was 62% in assay [1]; 44.9% in assay [2]; 27.1% in assay [3]; 46.2% in [4]; 64.6% in assay [5]; 28.1% in assay [6]. Besides, the growth is 33.1% in assay [7], -26.1% (active) in [8], 13.8% in [9] and 18.7% in [10].
Turning to `COc1cc(/C=C/c2cc(/C=C/c3ccc(O)c(OC)c3)n(C(=O)Nc3ccc(F)cc3)n2)ccc1O`, the growth in assay [1] was -27.1% (active); in assay [2] it was 26.9%; in assay [3] it was 17.9%; in [4], 14%; in assay [5], 38.1%; in assay [6] it was 20.2%. Moreover, the growth in [7] was -7.81% (active); in assay [8], 31.5%; in assay [9], 6.82% (active); in assay [10], -3.56% (active).
In the case of `COc1ccccc1-n1c(-c2cc(O)ccc2C)cn2c3c(=O)[nH]c(=O)n(C)c3nc12`, the growth in assay [1] is 89.7%; in [2], 87.4%; in [3] it was 41.6%; in assay [4] it was 36.4%; in assay [5], 99.2%; in [6] it was 27.1%. For the same compound, the growth in assay [7] was 39.8%; in assay [8], 106%; in [9] it was 114%; in assay [10], 71.5%.
For the compound `CCN=C1C=CC(=C(c2ccc(N(C)C)cc2)c2ccc(N(C)C)cc2)c2ccccc21`, the growth in [1] was -39.5% (active); in assay [2], -6.63% (active); in assay [3], -22.2% (active); in assay [4], -42.9% (active); in [5] it was -3.47% (active); in assay [6], -9.84% (active). Further, the growth in assay [7] is 0.419% (active); in assay [8] it was 13.3%; in [9] it was 9.37% (active); in assay [10] it was 9.89% (active).
For `COc1ccc(/C=C/C(=O)c2ccc(NC(=O)CSc3nnc(-c4cc(-c5ccccc5)nc5ccccc45)n3-c3ccccc3)cc2)cc1`, the growth in [1] is 107%; in assay [2], 98%; in assay [3], 92.7%; in assay [4] it was 100%; in assay [5], 112%; in assay [6], 95.7%. The growth in assay [7] was 90%; in assay [8], 85.3%; in assay [9] it was 88.3%; in [10], 80.2%.
As to `CC1(C)C2CC=C(/C=N/NC(=O)C3CCC(=O)N3)C1C2` (stereo not given), the growth in assay [1] was 102%; in assay [2], 105%; in assay [3] it was 104%; in assay [4] it was 94.6%; in assay [5], 97.2%; in [6] it was 102%. The growth is 97.4% in [7], 102% in assay [8], 104% in [9] and 103% in assay [10].
Regarding `O=C1OCC2=C1C(c1cccc(C(F)(F)F)c1)c1cc3c(cc1N2CCO)OCO3` (stereo not given), the growth in assay [1] is 24%; in [2], 49.7%; in assay [3], 46.8%; in assay [4] it was 47.3%; in [5], 60.8%; in assay [6], 42.8%. Moreover, the growth in assay [7] was 26.8%; in assay [8], 20.9%; in [9], 7.82% (active); in assay [10], 20%.
